# Data taken from PubChem BioAssay (Tox21).
# Records with an inconclusive call do not appear. Values without a mark were called inactive. The source made the active and inactive calls. Calls come from the whole dose curve; as a rule, active = well fitted cell-killing curve with a large enough effect in the repeat runs; inconclusive = weak or mixed curves; inactive = flat fitted curve, though single readings scatter.
# Assay: qHTS RealTime-Glo MT Cell Viability Assay in HepG2 cells - 16 hour (AID 1224885); note: nearly all actives have a fitted effect of over 50% in size
# Conditions: RealTime-Glo luminescence; series mostly up to 76.8 µM; activity change, negative = cytotoxic: at the top concentration
# From the text: U.S. Tox21 Program National Center for Advancing Translational Sciences [NCATS] NIH Chemical Genomics Center [NCGC] U.S. Environmental Protection Agency [EPA] National Institutes of Environmental Health Sciences [NIEHS] National Toxicology Program [NTP] U.S. Food and Drug Administration [FDA] Tox21 Assay Overview: Measure of cell viability is critical in the cell-base assay. Analysis of cell viability is necessary for the characterization of cell responses to cytotoxic drugs and environmental stress. A RealTime-Glo MT Cell Viability Assay to monitor cell viability in real time of continues cell culture during 40 hours of compound treatment was used to screen Tox21 10K library compounds in HepG2 cells. The RealTime-Glo MT Cell Viability Assay is a nonlytic, homogeneous, bioluminescent method to measure cell viability in real time using a simple, plate-based method. The assay involves adding NanoLuc luciferase and a cell-permeant prosubstrate to cells in culture. Viable cells reduce the proprietary prosubstrate to generate a substrate for NanoLuc luciferase. This substrate diffuses from cells into the surrounding culture medium, where it is rapidly used by the NanoLuc Enzyme to produce a luminescent signal. The signal correlates with the number of viable cells, making the assay well suited for cytotoxicity studies.
# Tox21 Assay Protocol Summary: The mixture of HepG2 cell suspension and reagents were dispensed at 600cells/6 ul/well in 1536-well tissue culture treated black solid bottom plates using a Multidrop dispenser. After the assay plates were incubated at a 37 C/5% CO2 incubator for 5 hours, 23 nL of compounds dissolved in DMSO, positive and negative controls was transferred to the assay plate by a pintool work station. The plates were incubated at 37 C for 40 hours. The luminescence intensity were measured at 0h, 8h, 16h, 24h, 32h and 40h time points using ViewLux plate reader during compound treatment.
# % is set by controls: 0 for no effect and ±100 for the full control effect.
SMILES,Potency,"activity change, negative = cytotoxic"
CC(C)(c1ccc(O)cc1)c1ccc(O)cc1,inactive,
CCCCCCCCS(=O)(=O)Cl,,-0.629%
CC(=O)Nc1c(I)cc(I)c(C(=O)O)c1I,,-1.06% [at 35.3 µM]
CCCCOCCOCCOCCCC,,-1.92%
CCCCCCCCCCCCCC=O,,0.224% [at 6.97 µM]
O=C1CCCN1C1CCCCC1,,2.59%
COC(=O)CC(C)=O,,-3.29%
NC(=O)c1ccc(N)cc1,,2.3%
CN1CCC(=C2c3ccccc3CC(=O)c3sccc32)CC1,,-4.28% [at 35.3 µM]
CCc1cccc2c(CCO)c[nH]c12,,3.12% [at 35.3 µM]
O=C(O)CNC(=O)c1ccc([N+](=O)[O-])cc1,,-0.397%
Cc1cnc(NS(=O)(=O)c2ccc(N)cc2)nc1,,2.21% [at 35.3 µM]
COC(=O)c1ccc(C)cc1C1=NC(C)(C(C)C)C(=O)N1 (stereo not given),,2.88%
Cc1sccc1Br,,0.649% [at 35.3 µM]
O=C(O)CN(CCOCCOCCN(CC(=O)O)CC(=O)O)CC(=O)O,,0.683% [at 0.29 µM]
NCCc1cnc[nH]1,,1.69% [at 35.3 µM]
N=C(N)c1ccc(OCCCOc2ccc(C(=N)N)cc2)cc1,,-0.827% [at 35.3 µM]
C[N+](C)(C)CC(O)CC(=O)[O-] (stereo not given),,-0.39% [at 35.3 µM]
CCCC(=O)O[C@]1(C(=O)CO)CC[C@H]2[C@@H]3CCC4=CC(=O)CC[C@]4(C)[C@H]3[C@@H](O)C[C@@]21C,,-1.78% [at 35.3 µM]
N=C(N)c1ccc2cc(OC(=O)c3ccc(N=C(N)N)cc3)ccc2c1,,-2.13% [at 35.3 µM]

SMILES,Potency,"activity change, negative = cytotoxic"
COCCCOCCCOC,,-0.515%
CCCCC/C=C\CCC=O,,-0.853%
O=C(CCCN1CCC(O)(c2cccc(C(F)(F)F)c2)CC1)c1ccc(F)cc1,,-10.7% [at 35.3 µM]
CCCc1cc(C(N)=S)ccn1,,5.25% [at 35.3 µM]
NS(=O)(=O)c1cc(C(=O)NN2C[C@H]3[C@H]4CCC(C4)[C@H]3C2)ccc1Cl,,3.32% [at 35.3 µM]
CC/C=C\CCOC(C)=O,,1.76%
CC(=O)OCC(=O)[C@@]1(O)CCC2C3CCC4=CC(=O)CC[C@]4(C)C3[C@@H](O)C[C@@]21C (stereo not given in full),,-0.733% [at 35.3 µM]
CCCCCCCCCCCCN(CCCCCCCCCCCC)CCCCCCCCCCCC,,2.45%
Brc1c(NC2=NCCN2)ccc2nccnc12,,0.0611% [at 35.3 µM]
COc1c(N2C[C@@H]3CCCN[C@@H]3C2)c(F)cc2c(=O)c(C(=O)O)cn(C3CC3)c12,,-0.156% [at 35.3 µM]
N=C(N)c1ccccc1,,1.25%
O=c1cc(CO)occ1O,,6.73% [at 35.3 µM]
CCN(CC)CCOCCOC(=O)C1(c2ccccc2)CCCC1,,-4.42% [at 35.3 µM]
C=C(C)C(=O)OCCCCCCCC(C)C,,0.213%
C=C(C)CS(=O)(=O)O,,0.361%
CC(C)OC(=O)c1ccccc1,,4.22%
CCc1nccnc1CC,,-1.18% [at 15.8 µM]
C=C[Si](OC(=C)C)(OC(=C)C)OC(=C)C,,2%
CN1C(=O)N(C)C(O)C1O (stereo not given),,0.11%
CCO/C([O-])=N/c1c[n+](N2CCOCC2)no1,,-0.609% [at 35.3 µM]
